Laboratory results reported in the supplement of paper PMC10338343.
± gives the standard deviation.

Experiments:
[1] = system: MILI (PIWIL2) piRISC loaded with L1MC piRNA (26 nt); assay: pre-steady-state target cleavage rate (min^-1); guide: L1MC piRNA 5'p-UAACUAAAUACUAUGCAAGCUGUAGG; higher = faster piRNA-guided slicing of the target; details: auxiliary factor: 500 nM mouse GTSF1
In short: (§1)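 The pre-steady-state cleavage rate was obtained by Cleave-'n-Seq with a burst-and-steady-state fit. A transcribed, DNA-blocked target RNA library (0.1 nM) was mixed with 1 nM active affinity-purified piRISC carrying one synthetic guide, with or without 500 nM GTSF1 partner protein, in HEPES–potassium acetate buffer at 33 °C for 0–8 or 0–960 min. Uncleaved targets were sequenced and normalised to depth and to weakly complementary targets, with three trials pooled and k3 capped at 0.0001 min^-1.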

[2] = system: EfPiwi piRISC loaded with L1MC piRNA (26 nt); assay: pre-steady-state target cleavage rate (min^-1); auxiliary factor: 500 nM Ephydatia muelleri Gtsf1; guide: L1MC piRNA 5'p-UAACUAAAUACUAUGCAAGCUGUAGG; MIWI and MILI are mouse PIWI proteins and EfPiwi is from a freshwater sponge; tags in brackets are library labels; higher = faster piRNA-guided slicing of the target
In short: as §1

Row | Sequence | pre-steady-state target cleavage rate [1] | pre-steady-state target cleavage rate [2]
1 | UCCUCCUACAGCUUGCAUACUAUUUAGUAA | 0.0473 ± 0.012 | 0.00454 ± 0.0033
2 | UCCUCCUACAGCUUGCAUAGUAUUAAGAAA | 0.159 ± 0.036 | 0.0051 ± 0.0031
3 | UCCUCCUACAGCUUGCAUAGUAUAUAGAUA | 0.0715 ± 0.018 | 0.0051 ± 0.0025
4 | UCCUGCUACACCUUGCAUAGUAUUAAGUUA | 0.178 ± 0.034 | 0.00618 ± 0.0036
5 | UCCUGGAUGUGCUUGCAUAGUAAUUAGAUA | 0.00915 ± 0.0044 | 0.00395 ± 0.0024
6 | UCCUGGAUGUCCUUGCAUAGUAUUUAGCUUA | 0.0698 ± 0.014 | 0.0051 ± 0.0028
7 | UCCUGCUACAGCUUGCAUAGAAUUUAGAUA | 0.0657 ± 0.021 | 0.00319 ± 0.0012
8 | UCCUGCUACAGCUUGCAUAGUAUUUGUUA | 0.124 ± 0.028 | 0.00505 ± 0.002
9 | UCCUGGAUGAGCUUGCUUAGUAUUUAGAUA | 0.128 ± 0.02 | 0.00382 ± 0.0029
10 | UCCUGGAUGAGCUUGUCAUAGUAUUUAGUUA | 0.0971 ± 0.013 | 0.00721 ± 0.0027
11 | UCCUCCUUCAGCUUGCAUAGUAUUUUCAAA | 0.115 ± 0.022 | 0.00259 ± 0.0024
12 | UCCUGGAUGUGCUUGGCAUAGUAUUUAGUUA | 0.19 ± 0.057 | 0.00458 ± 0.0029
13 | UCCUCCUACAGCUUGCAUUGUAUUUAGAUA | 0.119 ± 0.019 | 0.00539 ± 0.0029
14 | UCCUGCUACACCUUGCAUACUAUUUAGUUA | 0.0767 ± 0.022 | 0.00403 ± 0.0024
15 | UCCUGGUUCAGCUUCCAUAGUAUUUAGUUA | 0.0301 ± 0.012 | 0.00303 ± 0.0021
16 | UCCUGGAACACCAUGCAUAGUAUUUAGUUA | 0.163 ± 0.018 | 0.00616 ± 0.0041
17 | UCCUGGAACAGCUAGCAUAGUAUUUAGAAA | 0.219 ± 0.034 | 0.00262 ± 0.0023
18 | UCCUCCUACAGCUAGCAUAGUAUUUUGUUA | 0.151 ± 0.019 | 0.0077 ± 0.0035
19 | UCCUCGUACAGCUUGCAUAGUAUUUAGAUA | 0.177 ± 0.025 | 0.00437 ± 0.0019
20 | UCCUGCUACAGCUUGCAUAGUAUUAACAAA | 0.0401 ± 0.011 | 0.00321 ± 0.0023
21 | UCCUCCUACAGCUUGCAUAGAAUUAAGUUA | 0.127 ± 0.03 | 0.00382 ± 0.0025
22 | UCCUGCUACAGCUUGCACUAGUAUUUAGUUA | 0.0609 ± 0.015 | 0.00557 ± 0.0023
23 | UCCUGGAUGUCCUUGCAUAGUAUUAUAGUUA | 0.122 ± 0.019 | 0.00424 ± 0.0041

Row | Sequence | pre-steady-state target cleavage rate [1] | pre-steady-state target cleavage rate [2]
24 | UCCUGGUACAGGUUGCAUAGAAUUUAGUUA | 0.0804 ± 0.021 | 0.00277 ± 0.0022
25 | UCCUGGAACAGCUUGCAUUGUAUUUAGAUA | 0.149 ± 0.019 | 0.00313 ± 0.0017
26 | UCCUGGAUGUCCUUGCAUAGUAUUUAGGUUA | 0.0768 ± 0.019 | 0.00393 ± 0.0033
27 | UCCUGCUACAGCUUGCAUACUAUUUAGAAA | 0.0482 ± 0.015 | 0.00298 ± 0.0021
28 | UCCUGGUACAGCUUGCUUAGUAUUUAGAUA | 0.122 ± 0.024 | 0.00305 ± 0.0025
29 | UCCUCCUACAGCUUGCAUAGUAAAUUCAAA | 0.125 ± 0.03 | 0.00279 ± 0.0021
30 | UCCUGCUACAGCUUGCAUAGUAAAAAGUAA | 0.0283 ± 0.0099 | 0.00322 ± 0.0027
31 | UCCUGGUACAGCUUGCAUACUAUUAAGUUA | 0.0468 ± 0.016 | 0.00282 ± 0.0022
32 | UCCUCCAUCAGCUUGCAUAGUAUUUUCAAA | 0.0846 ± 0.02 | 0.00384 ± 0.0024
33 | UCCUCGUACAGCUUGCAUAGUAUUUACAAA | 0.105 ± 0.025 | 0.00271 ± 0.0024
34 | UCCUGGAUGUGCUUCCAUAGUAUUUAGAAA | – | 0.00625 ± 0.0039
35 | UCCUGGAUGUGCUUGCAUAGUAUUUAGUAUA | – | 0.00507 ± 0.0027
36 | UCCUCCUACAGCUGGCAUAGUAUUUAGUUA | – | 0.0728 ± 0.02
37 | UCCUGGAUGUGCUUGCAUAGUAUUUACAAA | – | 0.00369 ± 0.0033
38 | UCCUGCUACAUCUUGCAUAGUAUUUAGUUA | – | 0.0423 ± 0.014
39 | UCCUCCUAGUCCUUGCAUAGUAUUUAGUUA | – | 0.0173 ± 0.0063
40 | UCCUGGAUGUCGAACCAUACUAAUUAGUUA | – | < 0.0001
41 | UCCUGGAUGUCGAACGUCAGUAUUUAGUUA | – | < 0.0001
42 | UCCUCCUACAGCUAGCAUAGUAUUUACAAA | – | 0.00397 ± 0.0031
43 | UCCUGCUACAGCUUGCAUAGUAUUUACAAA | – | 0.00255 ± 0.0022
44 | UCCUGGAUGUCGUGCAUAGUAUUUAGUUA | – | 0.00802 ± 0.003
45 | UCCUGCUACAGCUUGCAUAGUAGUUAGUUA | – | 0.00461 ± 0.0015
46 | UCCUGGAUCAGCUUGCAUUGUAUUUAGUUA | – | 0.0179 ± 0.0038

Row | Sequence | pre-steady-state target cleavage rate [1] | pre-steady-state target cleavage rate [2]
47 | UCCUGCUACAGCUUGCAUAGUAUUUCAGUUA | – | 0.00522 ± 0.0019
48 | UCCUGCUACAGCUUACAUAGUAUUUAGUUA | – | 0.0151 ± 0.0038
49 | UCCUGCUACAGCUUGCUUAGUAUUUUCAAA | – | 0.00321 ± 0.003
50 | UCCUGGAUGUCGAACGAUACGUAUUUAGUUA | – | < 0.0001
51 | UCCUGGAUGUCGAACGAUAGUAUUUAGGUA | – | < 0.0001
52 | UCCUGGAUGAGCUUGCAUAGUAAUUACAAA | – | 0.00446 ± 0.0034
53 | UCCUGGAUGAGCUUCCAUAGUAUUUAGAAA | – | 0.00248 ± 0.0019
54 | UCCUGGAUCAGCUUCCAUAGUAUUUAGAUA | – | 0.00231 ± 0.0018
55 | UCCUGGUAAAGCUUGCAUAGUAUUUAGUUA | – | 0.00606 ± 0.002
56 | UCCUGCUACAGGUUGCAUAGUAUUUUGUUA | – | 0.0057 ± 0.0026
57 | UCCUGGUACAGAUUGCAUAGUAUUUAGUUA | – | 0.0131 ± 0.0038
58 | UCCUGGUACAGCUUGCAAGUAUUUAGUUA | – | 0.00546 ± 0.0031
59 | UCCUGGAUGAGGUUGCAUAGUAUUUAGAAA | – | 0.00315 ± 0.0029
60 | UCCUGGUAUAGCUUGCAUAGUAUUUAGUUA | – | 0.0287 ± 0.0075
61 | UCCUGGAUGUCGAUGCAUAGUAUUUAGUUA [g2:g17:cont:t1A] | – | 0.00648 ± 0.0023
62 | UCCUGGAUGUCGAACGUAAGUAUUUAAUUA | – | < 0.0001
63 | UCCUGGAUGUCGAACGUAUCUAUUUAGUAA | – | < 0.0001
64 | UCCUGGAACAGCUUGGAUAGUAUUUACAAA | – | 0.00254 ± 0.0019
65 | UCCUGGUACACCUUGCAUAGUAAUUAGUUA | – | 0.00464 ± 0.0027
66 | UCCUGGAUGAGCUUGCAUAGUAUUUAGCUUA | – | 0.00409 ± 0.0018
67 | UCCUGCUUCAGGUUGCAUAGUAUUUAGUUA | – | 0.0664 ± 0.015
68 | UCCUCCUACAGCUAGGAUAGUAUUUAGUUA | – | 0.0581 ± 0.014
69 | UCCUGGAUGUGCUUGCAUAGCAUUUAGUUA | – | 0.00505 ± 0.0018
